This passage reports outcome and Potency results from PubChem BioAssay (Tox21).

In experiment [1] the test system is thyroid hormone receptor (rat, GH3 cells). The experiment in a line: qHTS assay to identify small molecule agonists of the thyroid receptor (TR) signaling pathway (AID 743066; calls by dose curve). In general terms: In qHTS, concentration-response curves come from the screen itself.
For experiment [2], the target named is Estrogen receptor (Homo sapiens) (UniProt P03372). The experiment in a line: qHTS assay to identify small molecule antagonists of the estrogen receptor alpha (ER-alpha) signaling pathway (AID 743069; active means well fitted curve in the direction sought with a large enough effect in the signal ratio in the repeat runs, not every such curve was filed as active; inconclusive means weak or mixed curves, or effect the other way; inactive means no such curve, though single readings can be large or run the other way; the % refers to the signal ratio; further: potency means the concentration at half of the fitted maximal effect). An outline of the steps:
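Compound effects are measured against 17beta-estradiol stimulation in HEK293 cells with a UAS-controlled beta-lactamase reporter for ER-alpha. Exposure lasts 18 hr at 37C; LiveBLAzer B/G FRET substrate follows for 2 hr at room temperature.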

A short description of experiment [3]: qHTS assay to identify small molecule antagonists of the estrogen receptor alpha (ER-alpha) signaling pathway - cell viability counter screen (AID 743074; calls by dose curve;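 further: HEK293 cells carrying ER-alpha-UAS-bla reporter stimulated with 17beta-estradiol; nearly all actives have a fitted effect of over 45% in size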; further: potency means the concentration at half of the fitted maximal effect).
Experiment [4] has as its target Estrogen receptor (Homo sapiens) (UniProt P03372). Nature of the experiment: qHTS assay to identify small molecule agonists of the estrogen receptor alpha (ER-alpha) signaling pathway (AID 743075; calls by dose curve).
The target is the same in experiment [5]. The experiment in a line: qHTS assay to identify small molecule agonists of the estrogen receptor alpha (ER-alpha) signaling pathway using the BG1 cell line (AID 743079). Further: nearly all actives have a fitted effect of over 20% in size. Conditions: BG1Luc4E2 cells, ERE-luciferase agonist, 22 h; activation: at 70.3 µM (top of the series).
A short description of experiment [6]: qHTS assay to identify small molecule antagonists of the estrogen receptor alpha (ER-alpha) signaling pathway using the BG1 cell line - cell viability counter screen (AID 743081).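 Further: compound given together with 17beta-estradiol as the ER stimulus; nearly all actives have a fitted effect of over 45% in size.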 Further: potency means the concentration at half of the fitted maximal effect.
For another experiment, the target named is Aromatase (Homo sapiens) (UniProt P11511). The experiment in a line: qHTS assay to identify aromatase inhibitors (AID 743083). Further: nearly all actives have a fitted effect of over 55% in size. Further: potency means the concentration at half of the fitted maximal effect.
A short description of experiment [7]: qHTS assay to identify aromatase inhibitors - cell viability counter screen (AID 743084).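 Further: cells stimulated with testosterone during compound exposure; nearly all actives have a fitted effect of over 55% in size.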 Further: potency means the concentration at half of the fitted maximal effect.
Experiment [8] in a line: qHTS assay to identify small molecule antagonists of the thyroid receptor (TR) signaling pathway (AID 743065). Further: potency means the concentration at half of the fitted maximal effect; nearly all actives have a fitted effect of over 55% in size. An outline of the steps: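 Antagonism measured as loss of luciferase signal in GH3 cells stably carrying a TRE-luciferase reporter, co-treated with compound and T3 (1 nM final) for 23.5 h at 37 C. Viability was read in the same well by CellTiter-Fluor.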
Experiment [9] can be described thus: qHTS assay to identify small molecule antagonists of the estrogen receptor alpha (ER-alpha) signaling pathway using the BG1 cell line (AID 743080; calls by dose curve;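 further: BG1 cells stimulated with 17beta-estradiol alongside compound; nearly all actives have a fitted effect of over 25% in size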; further: potency means the concentration at half of the fitted maximal effect). Summed up:
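Endogenous full-length ER-alpha in BG1-Luc-4E2 cells drives a stably integrated 4×ERE luciferase gene; compounds were tested against 17beta-estradiol over 21.5 h, with luminescence and multiplexed viability fluorescence recorded.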

The source made the active and inactive calls. Unless noted, the call rests on the fitted dose curve; in most records, active means well fitted curve in the direction sought with a large enough effect in the repeat runs; inconclusive means weak or mixed curves; inactive means no such curve, though single readings can be large; an effect the other way counts as inactive or inconclusive.

Chain of Aromatase (Homo sapiens) (P11511 whole entry, looked up): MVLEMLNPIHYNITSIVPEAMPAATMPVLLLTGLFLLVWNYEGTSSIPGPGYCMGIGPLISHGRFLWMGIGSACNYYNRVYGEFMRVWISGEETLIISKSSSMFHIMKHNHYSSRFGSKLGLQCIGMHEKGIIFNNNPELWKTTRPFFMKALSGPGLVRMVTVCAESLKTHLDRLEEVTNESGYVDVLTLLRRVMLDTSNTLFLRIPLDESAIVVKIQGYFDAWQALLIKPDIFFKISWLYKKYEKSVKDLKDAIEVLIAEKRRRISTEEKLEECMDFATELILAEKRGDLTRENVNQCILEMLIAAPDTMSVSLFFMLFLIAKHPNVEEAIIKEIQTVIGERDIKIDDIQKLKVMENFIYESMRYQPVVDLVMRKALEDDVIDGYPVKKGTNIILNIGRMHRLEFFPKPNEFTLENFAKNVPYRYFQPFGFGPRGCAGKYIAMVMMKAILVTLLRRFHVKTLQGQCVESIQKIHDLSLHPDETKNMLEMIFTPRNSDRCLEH
Chain of Estrogen receptor (Homo sapiens) (P03372 whole entry, looked up): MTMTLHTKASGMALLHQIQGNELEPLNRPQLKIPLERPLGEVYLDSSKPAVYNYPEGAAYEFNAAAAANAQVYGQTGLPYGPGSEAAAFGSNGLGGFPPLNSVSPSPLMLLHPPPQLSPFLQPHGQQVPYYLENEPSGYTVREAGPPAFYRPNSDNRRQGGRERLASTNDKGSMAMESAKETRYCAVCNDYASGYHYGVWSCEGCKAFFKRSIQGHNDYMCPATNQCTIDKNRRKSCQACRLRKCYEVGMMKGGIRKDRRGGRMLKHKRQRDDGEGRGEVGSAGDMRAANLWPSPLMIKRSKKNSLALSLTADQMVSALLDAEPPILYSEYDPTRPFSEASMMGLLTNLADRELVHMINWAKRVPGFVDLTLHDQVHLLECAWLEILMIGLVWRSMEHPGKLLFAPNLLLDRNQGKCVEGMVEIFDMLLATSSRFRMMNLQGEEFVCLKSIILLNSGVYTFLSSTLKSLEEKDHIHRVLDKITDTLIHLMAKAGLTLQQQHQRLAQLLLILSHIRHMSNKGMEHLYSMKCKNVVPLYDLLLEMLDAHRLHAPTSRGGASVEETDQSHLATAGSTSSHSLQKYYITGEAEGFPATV

Take `CCCCOc1ccc(OCCCN2CCOCC2)cc1`: in [1], the call was inactive. The Potency entry (in [2]; in experiment [3]; in experiment [4]; in [5]; in [6]; with Aromatase (Homo sapiens)) was “inactive” in each case. Besides, the Potency result in experiment [7] was “inactive”.

Regarding `Cc1cc(=O)c2c(O)c3c(O)cc(=O)c4c3c3c(cc(O)c1c23)C(C)(C)C=4O`, in experiment [8], the Potency was 0.596 µM (active). For the same compound, the Potency result in [7] is “inactive”.

`CN1C[C@H](C(=O)N[C@]2(C)O[C@@]3(O)[C@@H]4CCCN4C(=O)[C@H](Cc4ccccc4)N3C2=O)C[C@@H]2c3cccc4[nH]cc(c34)C[C@H]21`: in experiment [8], the Potency is 26.6 µM (active). The Potency entry (in [2]; in experiment [3]; in [4]; in experiment [9]; in experiment [6]; in the experiment with Aromatase (Homo sapiens)) was “inactive” in each case. In experiment [7], the Potency entry is “inactive”.

For the compound `C=C/C(C)=C/C/C=C(\C)CCC=C(C)C`, the result in experiment [1] was inactive. Also, the Potency entry (in experiment [2]; in [3]; in experiment [4]; in [5]; in [6]; with Aromatase (Homo sapiens)) was “inactive” throughout.

As to `COc1cc(Nc2c(C#N)cnc3cc(OCCCN4CCN(C)CC4)c(OC)cc23)c(Cl)cc1Cl`, the values for the Potency (in experiment [8]; in experiment [3]; with Aromatase (Homo sapiens)) were 9.44 µM (active), 26.8 µM (active) and 26.6 µM (active), respectively.

`CC(C)COCC(CN(Cc1ccccc1)c1ccccc1)N1CCCC1` (stereo unspecified): in experiment [8], the Potency was 10.6 µM (active). The Potency result in [3], in experiment [4], in experiment [5], in experiment [9], in [6] and in experiment [7] was “inactive” each time.

`COc1ccccc1N1CCN(CCCCNC(=O)c2ccc(-c3ccc(C(C)=O)cc3)cc2)CC1`: the result in experiment [1] was inactive. The Potency entry (in experiment [2]; in [3]; in experiment [4]; in experiment [5]; in the experiment with Aromatase (Homo sapiens); in [7]) was “inactive” throughout.

With `C[C@@H](O[C@H]1OCCN(Cc2n[nH]c(=O)[nH]2)[C@H]1c1ccc(F)cc1)c1cc(C(F)(F)F)cc(C(F)(F)F)c1`, the Potency was 10.6 µM (active) in [8] and 29.8 µM (active) in the experiment with Aromatase (Homo sapiens). Further, in experiment [6], the Potency result was “inactive”.

Turning to `CCCCC(CC)CN` (stereo unspecified), in experiment [1], the outcome was inactive. Besides, the Potency result in experiment [2], in experiment [4], in [5], in [9], in experiment [6] and in experiment [7] was “inactive” each time.

On to `C=C(C)[C@@H]1CCC2=CCC[C@@H](C)[C@]2(C)C1`, for which the outcome in experiment [1] was inactive. For the same compound, the Potency result in experiment [2], in experiment [3], in [4], in experiment [9], in experiment [6] and in experiment [7] was “inactive” each time.

In the case of `CC1(CN2CCC(n3c(=O)[nH]c4ccccc43)CC2)OCc2ccccc2-n2cccc21` (stereo unspecified), the Potency in [8] was 26.6 µM (active); in experiment [9], 29.8 µM (active). Moreover, the Potency entry in [3], in experiment [4], in experiment [6] and in [7] was “inactive” each time.

With `CC(C)C[C@H](NC(=O)[C@H](CCc1ccccc1)NC(=O)CN1CCOCC1)C(=O)N[C@@H](Cc1ccccc1)C(=O)N[C@@H](CC(C)C)C(=O)[C@@]1(C)CO1`, the Potency in experiment [8] is 0.0298 µM (active); in [2], 601 nM [inconclusive] (active); in experiment [9], 0.188 µM (active); with Aromatase (Homo sapiens), 0.0335 µM (active). Besides, the Potency entry in experiment [6] is “inactive”.

In the case of `CC(=O)N/N=C/c1ccc([N+](=O)[O-])o1`, the Potency in experiment [8] is 16.8 µM (active). The Potency result in experiment [2], in [3], in experiment [4], in experiment [9] and in experiment [6] was “inactive” each time.

For the compound `C[C@@H]1CC(=O)NN=C1c1ccc(NN=C(C#N)C#N)cc1`, the Potency in [8] is 13.3 µM (active); in experiment [6], 23.7 µM (active); with Aromatase (Homo sapiens), 29.8 µM (active); in experiment [7], 26.6 µM (active). For the same compound, the Potency entry in experiment [2], in [3], in experiment [4] and in experiment [9] was “inactive” each time.

On to `COc1cc(C(=O)NC2CCN(C)CC2)ccc1Nc1ncc2c(n1)N(C1CCCC1)CC(F)(F)C(=O)N2C`, for which the Potency in experiment [8] was 0.0628 µM (active); in [2], 1590 nM [inconclusive] (active); in experiment [3], 40 µM (active); in experiment [7], 25 µM (active). Besides, the Potency entry in [4] is “inactive”.

On to `Oc1ccc(Cl)c2cccnc12`, for which the Potency result in experiment [3], in [4], in experiment [5], in experiment [9] and in experiment [6] was “inactive” each time. Moreover, the Potency with Aromatase (Homo sapiens) was 3.35 µM (active).

As to `Nc1nnc(-c2ccc([N+](=O)[O-])o2)o1`, the Potency entry in experiment [2], in [3] and in [4] was “inactive” throughout. Also, the values for the Potency (with Aromatase (Homo sapiens); in experiment [7]) were 48.6 µM (active) and 61.1 µM (active), respectively.

Consider `CCOc1ccc(Cc2nccc3cc(OCC)c(OCC)cc23)cc1OCC`, for which the compound was called inactive in [1]. Further, the Potency entry (in [3]; in experiment [4]; with Aromatase (Homo sapiens); in experiment [7]) was “inactive” throughout. For the same compound, the Potency in [9] is 11.4 µM (active).

Take `CCOc1cccc(-n2cc(C(=O)N3CCN(c4cc(C(=O)O)c5ccccc5c4)CC3)nc2-c2ccc(C)cc2)c1`: in [1], the compound was classed as inactive. The Potency result (in [6]; in the experiment with Aromatase (Homo sapiens); in experiment [7]) was “inactive” each time.

With `CCc1ccccc1`, the Potency entry in experiment [2], in [3], in experiment [4], in experiment [5], in [9] and in [6] was “inactive” in each case. Besides, the Potency result (with Aromatase (Homo sapiens); in [7]) was “inactive” in each case.

Turning to `CCOC(=O)/C=C/C(=O)OCC`, the Potency entry in experiment [2], in [3], in experiment [4], in experiment [5], in experiment [9] and in experiment [6] was “inactive” each time. Also, the Potency result (in the experiment with Aromatase (Homo sapiens); in experiment [7]) was “inactive” in each case.

Consider `Cc1cccc(O)c1N`, for which the call in experiment [1] was inactive. Further, the Potency result (in [3]; in [6]; with Aromatase (Homo sapiens); in experiment [7]) was “inactive” throughout.

In the case of `Cc1cc(O)ccc1O`, the outcome in experiment [1] was inactive. Further, the Potency entry in [3] and in [6] was “inactive” in each case.

Take `CN(C(=O)CN(CCO)CC(=O)N(C)C(C)(C)Cc1ccccc1)C(C)(C)Cc1ccccc1`: the compound was classed as inactive in experiment [1]. Moreover, the Potency result in [3] and in experiment [6] was “inactive” in each case.

With `COc1ccccc1Oc1c(NS(=O)(=O)c2ccc(C(C)(C)C)cc2)nc(-c2ncccn2)nc1OCCO`, the Potency entry (in [2]; in [4]; in experiment [5]; in experiment [9]; in [6]; in the experiment with Aromatase (Homo sapiens)) was “inactive” throughout. Also, in experiment [7], the Potency entry is “inactive”.

With `O=C1C(=O)c2ccccc2C(O)=C1C1CCC(c2ccc(Cl)cc2)CC1` (stereo unspecified), the call in experiment [1] was inactive. The Potency in experiment [3] is 2.04 µM (active). Moreover, the Potency entry (in experiment [4]; in experiment [5]; in experiment [6]; in the experiment with Aromatase (Homo sapiens); in experiment [7]) was “inactive” each time.
